In PubChem BioAssay:

Target: Follistatin (Homo sapiens) (UniProt P19883)
Experiment: follistatin binders on small-molecule microarrays, primary screen, biochemical, small-molecule microarray, 635/667 nm fluorescence (AID 1132)
Conditions: FST binding, 635 nm fluorescence, higher = more signal

Follistatin (Homo sapiens), sequence (P19883 whole entry, looked up): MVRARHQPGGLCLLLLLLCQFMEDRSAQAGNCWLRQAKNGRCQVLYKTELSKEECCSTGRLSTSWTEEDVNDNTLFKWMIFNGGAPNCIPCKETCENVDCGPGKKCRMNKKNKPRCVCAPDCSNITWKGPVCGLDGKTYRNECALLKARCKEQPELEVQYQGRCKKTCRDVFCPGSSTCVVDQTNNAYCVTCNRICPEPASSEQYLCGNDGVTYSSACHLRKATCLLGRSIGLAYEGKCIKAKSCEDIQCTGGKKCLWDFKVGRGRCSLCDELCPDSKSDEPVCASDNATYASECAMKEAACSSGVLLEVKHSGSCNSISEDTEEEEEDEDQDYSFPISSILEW

Row | SMILES | composite z-score
1 | CCCCCN1CC=CC23O[C@@H]4/C=C\CCCOC(=O)C4[C@H]2C(=O)N(CCO)[C@@H]3C1=O (stereo partly specified) | -0.274
2 | CN1C2C=C(c3ccc(CO)cc3)C(C3C(=O)N(C(N)=O)C(=O)C32)C1C1CC1 (stereo unspecified) | -0.189
3 | Cc1ccc(S(=O)(=O)N2[C@@H](c3ccccc3)C(C(=O)O)=C[C@H]2C(C)(C)C)cc1 | 0.804
4 | C=C(C(=O)CC[C@@H](OC(=O)c1ccccc1-c1ccccc1C(=O)O)c1ccc(CO)o1)C(C)C | 1.39
5 | COC(=O)[C@@]1(Cc2ccc(F)cc2)[C@@H]2C(=CC(=O)[C@H]2CC(=O)C(=O)N2CCCC2)CN1C(=O)c1ccccc1 | 1.26
6 | COC(=O)C(CC#Cc1ccc2c(c1)[C@]1(C(=O)N2)[C@H](C(=O)N2CCCCCCC2)[C@H]2C(=O)O[C@H](c3ccccc3)[C@H](c3ccccc3)N2[C@@H]1c1ccc(OCCO)cc1)C(=O)OC | 1.49
7 | C=CC[C@H](OC(=O)Nc1ccc(SC)cc1)c1ccc(O)c(F)c1 | 0.137
8 | Cc1cccc([C@H]2C[C@H]3C(Br)=C[C@@]2(CO)C(=O)[C@]32CO2)c1 | 0.39
9 | C=C(CCCC)C(=O)CC[C@H](OC(=O)c1ccccc1-c1ccccc1C(=O)O)c1cccc(OCCO)c1 | -0.0662

Target: Fibroblast growth factor 2 (Homo sapiens) (UniProt P09038)
Sequence (P09038 whole entry, looked up): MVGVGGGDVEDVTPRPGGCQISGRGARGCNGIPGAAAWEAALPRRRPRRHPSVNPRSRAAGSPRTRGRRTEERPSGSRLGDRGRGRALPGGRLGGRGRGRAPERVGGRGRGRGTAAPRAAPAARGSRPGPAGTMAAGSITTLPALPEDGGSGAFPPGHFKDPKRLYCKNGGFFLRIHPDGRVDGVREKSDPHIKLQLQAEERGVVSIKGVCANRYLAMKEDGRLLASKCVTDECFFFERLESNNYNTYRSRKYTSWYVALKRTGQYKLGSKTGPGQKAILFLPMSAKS
Experiment: FGF2 binders on small-molecule microarrays, primary screen, biochemical, small-molecule microarray, 635/667 nm fluorescence (AID 1133)
Conditions: small-molecule microarray binding, FGF2, fluorescence 635/667; higher = more signal

Row | SMILES | composite z-score
10 | CCOC(=O)C1=CC[C@@H](c2ccccc2)N(S(=O)(=O)c2ccc(C)cc2)[C@@H]1C#N | -0.501
11 | C=CCN1C(=O)[C@]2(O[C@H](CCO)[C@@H]([Si](C)(C)c3ccc(OC)cc3)[C@@H]2C)c2cc(N3C(=O)c4ccccc4Oc4ccccc43)ccc21 | 0.0857
12 | C=CCOC(=O)[C@H]1[C@@H]2C(=O)O[C@@H](c3ccccc3)[C@@H](c3ccccc3)N2[C@@H](c2ccc(OCCOC(=O)[C@H]3C[C@H]4C(=O)NCC(=O)N4[C@H]3c3ccc(O)cc3)cc2)[C@]12C(=O)Nc1ccccc12 | 1.46
13 | C=CCOC(=O)[C@H]1[C@@H]2C(=O)O[C@@H](c3ccccc3)[C@@H](c3ccccc3)N2[C@@H](c2ccc(OCCOC(=O)[C@@H]3C[C@@H]4C(=O)N[C@@H](Cc5ccccc5)C(=O)N4[C@@H]3c3ccc(O)cc3)cc2)[C@]12C(=O)Nc1ccc(I)cc12 | 1.25
14 | CC(C)[Si](C#Cc1ccccc1)(O[C@H](c1ccccc1)c1cn(Cc2ccccc2)nn1)C(C)C | 1.3
15 | O=C(NCCN1CCOCC1)[C@@H]1c2ccccc2C(=O)N(CC23CC4CC(CC(C4)C2)C3)[C@H]1c1ccc(CO)cc1 | 0.424
16 | O=C1O[C@@H](c2ccccc2)[C@@H](c2ccccc2)N2[C@@H](c3ccccc3OCCO)[C@]3(C(=O)Nc4ccc(C#CC5(O)CCCCCC5)cc43)[C@@H](C(=O)N3CCCCCCC3)[C@H]12 | 0.718
17 | CCOC(=O)C[C@H]1[C@H](OC(=O)c2ccc(-c3ccccc3)cc2)[C@@H](NC(=O)C2CCCCC2)c2cc(OCCCO)ccc2N1C(=O)Cc1ccc(OC)cc1 | 0.345
18 | C=CCC(OC(C)=O)[C@@H]1[C@@H](N(Cc2cccc3ccccc23)C(=O)c2ccc(C)cc2)c2cc(OCCCO)ccc2N1C(=O)Cc1ccc2ccccc2c1 (stereo partly specified) | -0.0243
19 | COC(=O)C1(CC(C)C)C=C2C(=C(C)C(=O)C2C)CN1 (stereo unspecified) | -0.583
20 | COC(=O)[C@@]1(Cc2ccc(F)cc2)[C@H]2c3cc(C(=O)N4CCCC4)n(C[C@H](O)CO)c3C[C@H]2CN1C(=O)c1ccccc1 | -0.157
21 | COC(=O)C(CC#Cc1ccc2c(c1)[C@]1(C(=O)N2)[C@H](C(=O)NC[C@H](O)c2ccccc2)[C@H]2C(=O)O[C@H](c3ccccc3)[C@H](c3ccccc3)N2[C@@H]1c1ccc(O)cc1)C(=O)OC | 0.0859
22 | CC(C)c1ccc(NN2C(C(O)C3CCCCC3)C=CC3C(=O)N(c4ccccc4)C(=O)C32)cc1 (stereo unspecified) | 0.66
23 | CN(C)C(=O)[C@]1(CCS(=O)(=O)c2ccccc2)N=C(c2ccc(OCCCO)cc2)O[C@@H]1c1ccccc1CN=[N+]=[N-] | 1.45
24 | COc1ccc(C(=O)Nc2cccc(CN3C(=O)[C@]4(O[C@H](CC(=O)N(CCO)Cc5ccccc5)[C@@H]([Si](C)(C)c5ccc(OC)cc5)[C@@H]4C)c4ccccc43)c2)cc1 | 1.15
25 | C=CCNC(=O)[C@@H]1[C@H]2C(=O)O[C@H](c3ccccc3)[C@H](c3ccccc3)N2[C@H](c2ccc(O)cc2)[C@@]12C(=O)N(C(=O)OCCOC)c1ccc(C#CCC(C(=O)OC)C(=O)OC)cc12 | 0.722
26 | C=CCNC(=O)[C@H]1[C@@H]2C(=O)O[C@@H](c3ccccc3)[C@@H](c3ccccc3)N2[C@@H](c2ccc(OCCO)cc2)[C@]12C(=O)N(C(=O)OCCOC)c1ccc(C#CCNC(N)=O)cc12 | 1.71
